This is an account of results in PubChem BioAssay.

Test [1] relates to Human papillomavirus type 1a protein E7 (residues 44-93). The test can be described thus: HPV1a E7 fragment binders on microarrays, primary screen, biochemical, small-molecule microarray, residues 44-93, 635 nm fluorescence (AID 1108).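 Note: E7 fragment applied at 1 µg/mL in TBST for 1 h at 4 C; score combines spot fluorescence with its signal to noise ratio.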 The settings on record: small-molecule microarray binding, fluorescence 635 nm; higher = more signal.
The nature of test [2]: modulators of HCV replicon luciferase signal, primary screen, HCV replication inhibitor project, Huh7 cells, luciferase reporter (AID 1109).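 Note: huh7 hepatoma cells harbouring a luciferase neomycin HCV replicon reporter; luciferase luminescence as measure of HCV replicon replication; test concentration not given here.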 The conditions noted are these: 48 h, higher = more signal.
In test [3] the target is Left-right determination factor 2 (Homo sapiens) (UniProt O00292). Description: LEFTY2 binders on small-molecule microarrays, primary screen, biochemical, small-molecule microarray, 635 nm fluorescence scan (AID 1110). The settings on record: LEFTY2 binding, higher = more signal.
Sequence of Left-right determination factor 2 (Homo sapiens) (O00292 whole entry, looked up): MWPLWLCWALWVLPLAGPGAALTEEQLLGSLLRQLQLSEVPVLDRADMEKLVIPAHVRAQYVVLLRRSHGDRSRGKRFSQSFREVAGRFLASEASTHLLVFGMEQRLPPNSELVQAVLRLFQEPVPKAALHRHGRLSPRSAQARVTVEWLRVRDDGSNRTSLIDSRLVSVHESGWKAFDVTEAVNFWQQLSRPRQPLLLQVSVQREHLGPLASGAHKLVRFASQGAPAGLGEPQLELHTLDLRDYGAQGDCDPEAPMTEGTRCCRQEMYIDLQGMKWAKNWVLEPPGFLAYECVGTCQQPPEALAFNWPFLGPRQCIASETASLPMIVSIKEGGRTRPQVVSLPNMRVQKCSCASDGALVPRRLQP
In test [4] the target is Calmodulin-1 (Homo sapiens) (UniProt P0DP23). The test can be described thus: CALM1 binders on microarrays, EGTA buffer, profiling panel, biochemical, small-molecule microarray, Cy5-labelled CALM1 (AID 1111).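 Note: labelled calmodulin applied in Tris saline Tween buffer holding calcium plus EGTA and DTT.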 The settings on record: Cy5-CALM1 binding fluorescence, higher = more signal.
Test [5] shares this target. Description: calcium-bound CALM1 binders on microarrays, profiling panel, artefact control for SMM control-protein annotation, biochemical, small-molecule microarray, Cy5-labelled CALM1, plus calcium (AID 1112).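 Note: score merges spot fluorescence with signal to noise from triplicate slides.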 The settings on record: Cy5-CALM1 binding fluorescence, higher = more signal.
A short description of test [6]: small-molecule microarray binders of probe aWnt5a, primary screen, biochemical, biotinylated probe, 635/667 nm fluorescence (AID 1113).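 Note: score merges 667 nm fluorescence intensity with signal-to-noise per printed feature.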 The conditions noted are these: higher = more signal.
Test [7] is described as follows: small-molecule microarray binders of probe aShh, primary screen, biochemical, biotinylated probe, 635/667 nm fluorescence (AID 1114).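 Note: probe is biotin-labelled aShh protein from a stem cell growth factor screen; measures binding of labelled protein to compounds printed on the slide; score merges feature fluorescence at 667 nm with signal-to-noise.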 The settings on record: higher = more signal.
Test [8] in a line: small-molecule microarray binders of probe aNog, primary screen, biochemical, biotinylated probe, 635/667 nm fluorescence (AID 1115).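 Note: probe is biotinylated aNog protein used at 0.15 µg/mL for 1 h at 4 C; z-score combines 667 nm fluorescence of each spot with its signal to noise.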 The settings on record: higher = more signal.
Test [9] has as its target Torsin-1A-interacting protein 1 (Homo sapiens) (UniProt Q5JTV8). Description: LAP1 binders from COS7 cell lysate, primary screen, small-molecule microarray, 635/667 nm fluorescence (AID 1116). The conditions noted are these: COS7-hLAP1 lysate binding, 635 nm fluorescence, higher = more signal.
Test [10] has as its target Alpha-bungarotoxin (Bungarus multicinctus) (UniProt P60615). The test can be described thus: alpha-bungarotoxin binders on microarray, profiling panel, artefact control for SMM control protein annotation, biochemical, small-molecule microarray, Alexa647 label, 635/667 nm fluorescence (AID 1117). The settings on record: alpha-BTX-A647 binding fluorescence, higher = more signal.

Sequence of Alpha-bungarotoxin (Bungarus multicinctus) (P60615 whole entry, looked up): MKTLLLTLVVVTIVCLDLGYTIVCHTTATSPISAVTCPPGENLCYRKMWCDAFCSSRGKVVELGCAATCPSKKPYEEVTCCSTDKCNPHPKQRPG
Sequence of Torsin-1A-interacting protein 1 (Homo sapiens) (Q5JTV8 whole entry, looked up): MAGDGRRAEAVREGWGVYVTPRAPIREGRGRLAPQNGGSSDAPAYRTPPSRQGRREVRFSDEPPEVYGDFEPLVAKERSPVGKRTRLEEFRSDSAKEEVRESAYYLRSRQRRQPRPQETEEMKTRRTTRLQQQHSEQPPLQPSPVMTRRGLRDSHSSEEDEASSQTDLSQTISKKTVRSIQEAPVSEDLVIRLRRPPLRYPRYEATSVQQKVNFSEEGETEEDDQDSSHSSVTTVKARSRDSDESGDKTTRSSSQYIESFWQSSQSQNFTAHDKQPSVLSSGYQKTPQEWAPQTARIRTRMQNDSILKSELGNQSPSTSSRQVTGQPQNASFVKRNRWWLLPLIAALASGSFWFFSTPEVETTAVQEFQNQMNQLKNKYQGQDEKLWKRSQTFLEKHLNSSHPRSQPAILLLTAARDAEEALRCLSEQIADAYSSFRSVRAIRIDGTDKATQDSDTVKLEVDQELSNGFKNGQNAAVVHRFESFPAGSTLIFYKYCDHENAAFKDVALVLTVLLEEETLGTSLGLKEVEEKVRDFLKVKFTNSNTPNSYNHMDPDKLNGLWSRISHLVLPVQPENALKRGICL

`O=C(NCC(O)CO)[C@]1(Cc2ccccc2)N=C(c2ccc(OCCCO)cc2)O[C@@H]1c1ccccc1` (stereo not given in full): the composite z-score was 0.679 in test [1]; -1.48 in test [3]; 2.61 in test [4]; 1.31 in test [5]; 0.225 in [6]; -0.0642 in [7]. Further, the composite z-score in [8] came to 1.68; in test [9] it was 2.64; in test [10] it was 2.27. Also, the z-score in [2] was -0.378.
For `CC1=C([C@H](O)CCc2ccccc2)[C@H](CO)[C@@H]2C(=O)N(Cc3ccccc3)C(=O)[C@@H]2C1`, the composite z-score is 0.0933 in [1]; 0.334 in test [3]; 0.62 in test [4]; -0.503 in test [5]; -0.0644 in [6]; -0.289 in [7]. The results for the composite z-score in test [8], in test [9] and in test [10] were -0.27, 0.421 and 1.71, respectively. The z-score in test [2] was -0.266.
For the compound `Cc1ccc(N2C(=O)c3ccccc3[C@@H](C(=O)NCC(F)(F)F)[C@@H]2c2ccc(CO)cc2)nc1`, the composite z-score is -2.16 in [1]; -3.15 in test [3]; -1.65 in [4]; -0.526 in [5]; -0.226 in test [6]; -0.0626 in test [7]. Further, the composite z-score was -0.3 in test [8], 0.153 in [9] and -1.81 in test [10]. This compound also showed a z-score in test [2] of 0.643.
As to `O=C1O[C@H](c2ccccc2)[C@H](c2ccccc2)N2[C@H]1[C@@H](C(=O)Nc1nc3ccccc3s1)[C@]1(C(=O)Nc3ccc(C#CC4(O)CCCCCC4)cc31)[C@H]2c1ccc(O)cc1`, the composite z-score is 1.38 in test [1]; 0.596 in [3]; 1.94 in [4]; 0.597 in test [5]; -0.0125 in [6]; -0.203 in [7]. Besides, the composite z-score in test [8] is -0.387; in [9], 1.58; in [10] it was 2.17. In test [2], the z-score is -0.733.
Consider `O=C1c2ccccc2[C@](Cc2ccccc2I)(C(=O)NCc2ccccc2)[C@H](c2ccc(CO)cc2)N1Cc1ccccc1C(F)(F)F`, for which the composite z-score in [1] was -0.32; in test [3] it was -1.38; in test [4] it was -0.027; in test [5] it was 0.988; in [6], -0.148; in test [7], -0.0146. Moreover, the composite z-score in [8] was 1.06; in [9], -0.08; in test [10] it was -0.442. In [2], this compound registered a z-score of 0.344.
`COC(=O)C[C@H]1O[C@]2(C(=O)N(Cc3ccccc3)c3ccc(I)cc32)[C@@H](C)[C@@H]1[Si](C)(C)c1ccc(OC)cc1`: the composite z-score in test [1] was -1.02; in test [3], -0.0651; in test [4] it was 0.267; in test [5], 0.286; in test [6] it was -0.0462; in [7], 0.0062. Moreover, the composite z-score in [8] is -0.208; in test [9] it was -0.267; in test [10] it was 0.13. Further, the z-score in test [2] came to 0.486.
With `COc1ccc(C(O)C2C=CC3C(=O)N(C)C(=O)C3N2N2CCCCC2)cc1OCc1ccccc1` (stereo not given), the composite z-score in [1] was found to be 1.34; in test [3], 0.0446; in test [4], 0.747; in [5], 0.738; in test [6], 0.0391; in test [7], 0.462. Further, the composite z-score in test [8] stood at 1.63; in [9], 0.68; in test [10], 1.87. In test [2], the z-score was 0.421.
Regarding `COCCOC(=O)N1C(=O)[C@@]2(c3cc(C#CCC(C(=O)OC)C(=O)OC)ccc31)[C@H](c1ccccc1OCCO)N1[C@H](c3ccccc3)[C@H](c3ccccc3)OC(=O)[C@H]1[C@@H]2C(=O)N1CCCCCCC1`, the composite z-score in [1] was 1.39; in test [3], 1.24; in test [4], 2.17; in test [5], 1.49; in test [6] it was 0.697; in test [7], 0.626. Besides, the composite z-score in test [8] is 2.62; in test [9] it was 1.31; in [10], 2. Also, in test [2], the z-score is -2.05.
Turning to `COCCOC(=O)N1C(=O)[C@@]2(c3cc(C#CCNC(N)=O)ccc31)[C@H](c1ccc(OCCO)cc1)N1[C@H](c3ccccc3)[C@H](c3ccccc3)OC(=O)[C@H]1[C@@H]2C(=O)N1CCCCCCC1`, the composite z-score in test [1] is 0.853; in test [3], -0.11; in test [4] it was 0.914; in [5], 0.966; in [6] it was -0.027; in test [7], 0.485. In addition, the composite z-score in test [8] worked out at 0.401; in test [9] it was 0.242; in [10], 1.24. This compound registered a z-score in [2] of 0.225.
`COC(=O)[C@@]1(Cc2ccc(OC)cc2)[C@H]2c3cc(C(=O)N(C)C)n(Cc4ccc(C)c(F)c4F)c3C[C@H]2CN1C(=O)c1ccccc1`: the composite z-score in test [1] was 0.723; in test [3], -0.841; in [4], 1.52; in [5], 1.21; in test [6], 0.148; in [7], 0.575. Also, the results for the composite z-score in test [8], in test [9] and in test [10] were 1.09, 0.232 and 0.644, respectively. Besides, in [2], the z-score is -1.35.
In the case of `COCCOC(=O)N1C(=O)[C@@]2(c3cc(C#CCNC(N)=O)ccc31)[C@H](c1ccccc1OCCO)N1[C@H](c3ccccc3)[C@H](c3ccccc3)OC(=O)[C@H]1[C@@H]2C(=O)NC[C@H](O)c1ccccc1`, the composite z-score in test [1] is 1.44; in test [3], 0.391; in test [4] it was 1.07; in [5], 0.527; in test [6], -0.0239; in test [7] it was 0.0639. For the same compound, the composite z-score in test [8] was 0.385; in test [9] it was 0.867; in test [10] it was 2.05. Moreover, the z-score in test [2] was -1.1.
Consider `CO[C@@H]1COC(=O)CC=C[C@@H](C)[C@H](OC)COC(=O)CC=C[C@H]1C`, for which the composite z-score was -0.255 in test [1]; 0.599 in [3]; -0.888 in test [4]; -1.49 in [5]; -0.24 in [6]; 0.0796 in test [7]. Further, the composite z-score was 0.563 in test [8], -0.176 in [9] and -0.587 in test [10]. For the same compound, the z-score in test [2] was found to be 0.353.
Turning to `O=C1O[C@H](c2ccccc2)[C@H](c2ccccc2)N2[C@H]1[C@@H](C(=O)Nc1nc3ccccc3s1)[C@]1(C(=O)Nc3ccc(C#CC4=CCCCC4)cc31)[C@H]2c1ccccc1OCCO`, the composite z-score in test [1] is 1.35; in [3] it was 0.59; in test [4], 1.31; in [5], 0.149; in test [6], -0.0714; in test [7] it was -0.263. In addition, the composite z-score in test [8] turned out to be 0.184; in test [9] it was 0.715; in test [10], 1.04. In [2], the z-score is -1.67.
With `COC(=O)C1=CC(c2ccc(CO)cc2)=CC(C2CC2)N(Cc2sc3ccccc3c2Cl)C=C1C(=O)OC` (stereo not given), the composite z-score in test [1] came out at 1.29; in [3], 0.204; in test [4] it was 2.45; in test [5] it was 0.975; in [6], 0.0017; in test [7], 0.246. Also, the composite z-score is 1.38 in [8], 2.42 in test [9] and 2.75 in test [10]. For the same compound, the z-score in [2] was -1.27.
With `CC(=O)NCCCC[C@@H]1NC(=O)[C@H]2C[C@@H](C(=O)NCCCCCCN(C)C)[C@@H](c3cccc(OCCO)c3)N2C1=O`, the composite z-score was 1.37 in test [1]; 1.45 in test [3]; -1.81 in test [4]; -1.32 in [5]; -0.0185 in test [6]; 0.323 in test [7]. For the same compound, the results for the composite z-score in test [8], in test [9] and in test [10] were -0.0083, 2.25 and 1.41, respectively. This compound also showed a z-score in [2] of 1.33.
Regarding `N#Cc1ccc(NN2C(C(O)c3ccc(I)cc3)C=CC3C(=O)N(c4ccccc4)C(=O)C32)cc1` (stereo not given), the composite z-score was 1.48 in test [1]; -0.417 in test [3]; 1.58 in test [4]; 0.526 in [5]; 0.0803 in [6]; -0.16 in [7]. In addition, the composite z-score in test [8] came to 1.56; in test [9], 0.0108; in test [10] it was 1.32. The z-score in test [2] was 1.56.
As for `CCOC(=O)C[C@H]1[C@H](OC(=O)c2cc3ccccc3oc2=O)[C@@H](NC(=O)c2ccc3ccccc3c2)c2cc(OCCCO)ccc2N1C(=O)c1ccc2ccccc2n1`, the composite z-score in test [1] is -0.0309; in test [3] it was 0.57; in test [4] it was -0.0337; in [5], -0.463; in [6], 0.0554; in test [7], -0.138. Also, the composite z-score in test [8] is 0.193; in test [9], 0.529; in test [10], 0.992. In addition, the z-score in test [2] is -1.15.
`COC(=O)Cn1c(C(=O)N2CCCC2)cc2c1C[C@H]1CN(C(=O)c3ccccc3)[C@@](Cc3ccc(OC)cc3)(C(=O)OC)[C@@H]21`: the composite z-score in test [1] was 1.44; in [3] it was -0.304; in test [4], 1.55; in [5] it was 0.367; in test [6], 0.129; in test [7], 0.593. In addition, the composite z-score in test [8] was 1.83; in test [9], 0.478; in [10], 0.841. The z-score in [2] was -1.21.
